Measurements as given in PubChem BioAssay (NCI).
This is part of a sample that, as a whole, favours compounds with a hit. Of some 83,000 tested, about 20% had one in any assay.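 In brief: 96-well plates, 48 h treatment, single concentration, percent growth endpoint.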 Calls of active or inactive are those of the source. Rule for the calls: active = growth percent below 10; inactive = the rest.

What was measured:
Test in all cases: NCI-60 one-dose screen, 48 h (100 = growth as untreated, 0 = no growth, -100 = all killed)
Conditions in all cases: 10 µM unless noted
HCT-15 colon = system: HCT-15 colon
HT29 colon = system: HT29 colon
SNB-75 CNS = system: SNB-75 CNS
SNB-19 CNS = system: SNB-19 CNS
U251 CNS = system: U251 CNS
PC-3 prostate = system: PC-3 prostate
SK-MEL-5 melanoma = system: SK-MEL-5 melanoma
UACC-62 melanoma = system: UACC-62 melanoma
LOX IMVI melanoma = system: LOX IMVI melanoma
SK-MEL-28 melanoma = system: SK-MEL-28 melanoma

Measured: growth

COc1cc(-c2nc(-c3ccccc3)[nH]c2-c2ccnc(NCCCNS(=O)(=O)c3cccc(F)c3)n2)ccc1F
inactive: HCT-15 colon 72.7% | HT29 colon 83.2% | SNB-75 CNS 112% | SNB-19 CNS 107% | U251 CNS 95.9% | PC-3 prostate 62.9% | SK-MEL-5 melanoma 92% | UACC-62 melanoma 99.8% | LOX IMVI melanoma 86.2% | SK-MEL-28 melanoma 100%

CC(=O)N(O)CCCCCNC(=O)CCC(=O)N(O)CCCCCNC(=O)CCC(=O)N(O)CCCCCN(CCCCCCCCCC[P+](c1ccccc1)(c1ccccc1)c1ccccc1)CCCCCCCCCC[P+](c1ccccc1)(c1ccccc1)c1ccccc1
active: HT29 colon 5.49% | SNB-75 CNS -11% | U251 CNS 6.66% | SK-MEL-5 melanoma -45.9% | UACC-62 melanoma -10.6% | LOX IMVI melanoma -15%
inactive: HCT-15 colon 51.1% | SNB-19 CNS 17.2% | PC-3 prostate 19.6% | SK-MEL-28 melanoma 13.4%

C[C@@H]1OCC2(CCN(c3cnc(C(=O)Nc4cc(F)cc5cccnc45)cn3)CC2)[C@@H]1N
inactive: HCT-15 colon 20.9% | HT29 colon 32.4% | SNB-75 CNS 65.1% | SNB-19 CNS 78.1% | U251 CNS 75.3% | PC-3 prostate 55.7% | SK-MEL-5 melanoma 94.4% | UACC-62 melanoma 54% | LOX IMVI melanoma 44.5% | SK-MEL-28 melanoma 70%

Nc1nc(=O)n([C@H]2C[C@H](O)[C@@H](CO)O2)cc1C=O
inactive: HCT-15 colon 107% | HT29 colon 101% | SNB-75 CNS 122% | SNB-19 CNS 106% | U251 CNS 106% | PC-3 prostate 45% | SK-MEL-5 melanoma 101% | UACC-62 melanoma 106% | LOX IMVI melanoma 106% | SK-MEL-28 melanoma 108%

CN1CCN(c2ccc(Nc3nc(NCCCNS(=O)(=O)c4ccc(C(F)(F)F)cc4)c4sccc4n3)cc2)CC1
active: HCT-15 colon -72.7% | HT29 colon -75.8% | SNB-75 CNS -79.5% | U251 CNS -83.4% | SK-MEL-5 melanoma -95% | UACC-62 melanoma -80.3% | LOX IMVI melanoma -83.6% | SK-MEL-28 melanoma -92.8%
inactive: SNB-19 CNS 17.5% | PC-3 prostate 20.7%

Cc1ccc(OCc2occc2C(=O)N2CCOCC2)cc1
inactive: HCT-15 colon 100% | HT29 colon 108% | SNB-75 CNS 81.8% | SNB-19 CNS 99.8% | U251 CNS 103% | PC-3 prostate 107% | SK-MEL-5 melanoma 100% | UACC-62 melanoma 97.9% | LOX IMVI melanoma 108% | SK-MEL-28 melanoma 110%

COc1ccc2c(c1)c(/C=N/Nc1ccnc3cc(Cl)ccc13)cn2C
active: HCT-15 colon -85.3% | HT29 colon -44.8% | SNB-75 CNS -91.2% | SNB-19 CNS -68.1% | U251 CNS -80.1% | PC-3 prostate -83.8% | SK-MEL-5 melanoma -95% | UACC-62 melanoma -57.7% | LOX IMVI melanoma -78.7% | SK-MEL-28 melanoma -85.2%

O=C(O)c1ccc(-n2c(=O)n(-c3cccc(C(F)(F)F)c3)c(=O)c3cc(-c4ccc(F)cc4F)ccc32)cc1
inactive: HCT-15 colon 10.4% | HT29 colon 48.5% | SNB-19 CNS 13.4% | U251 CNS 11.1% | SK-MEL-28 melanoma 26.1%
active: SNB-75 CNS -12.1% | PC-3 prostate 3.4% | SK-MEL-5 melanoma -60.4% | UACC-62 melanoma -3.72% | LOX IMVI melanoma 5.95%

CC(C)C(/C=C/c1[nH]ncc1-c1cc(Cl)ccc1O)N1CCOCC1 (stereo not given)
inactive: HCT-15 colon 94.9% | HT29 colon 104% | SNB-75 CNS 65.3% | SNB-19 CNS 99.5% | U251 CNS 97.3% | PC-3 prostate 84.7% | SK-MEL-5 melanoma 95% | UACC-62 melanoma 87.1% | LOX IMVI melanoma 98.8% | SK-MEL-28 melanoma 98.9%

C#Cc1nc(C(=O)NCCCCCCC(=O)NO)cs1
inactive: HCT-15 colon 41.3% | SNB-19 CNS 30.6% | PC-3 prostate 14.3%
active: HT29 colon 5.53% | SNB-75 CNS -65.2% | U251 CNS 6.04% | SK-MEL-5 melanoma -55.9% | UACC-62 melanoma -63.1% | LOX IMVI melanoma -84.6% | SK-MEL-28 melanoma -53.1%

COc1ccc(-c2cnc(NC(=O)CCCCCCNC(=O)C(O)(O)C(F)(F)F)s2)cc1
inactive: SNB-75 CNS 36.8% | SNB-19 CNS 17.5% | PC-3 prostate 17.8%
active: HCT-15 colon 4.2% | HT29 colon 0.86% | U251 CNS -46.4% | SK-MEL-5 melanoma -62.2% | UACC-62 melanoma -31.8% | LOX IMVI melanoma -89.5% | SK-MEL-28 melanoma 8.09%

CC(=C(c1ccc(OCCN2CCCC2)cc1)c1ccc(OCCN2CCCC2)cc1)c1ccc(Cl)cc1
inactive: SNB-75 CNS 45.8%
active: HCT-15 colon -73% | HT29 colon -59.2% | SNB-19 CNS -48.8% | U251 CNS -75.1% | PC-3 prostate -26.9% | SK-MEL-5 melanoma -94.9% | UACC-62 melanoma -64.7% | LOX IMVI melanoma -86.5% | SK-MEL-28 melanoma -82.5%

Cc1ccc2c(n1)C(=O)C(Cl)=C(Nc1ccccc1C(=O)OC(C)(C)C)C2=O
active: HCT-15 colon -66.2% | LOX IMVI melanoma -72.5%
inactive: HT29 colon 26.2% | SNB-75 CNS 98.6% | SNB-19 CNS 80.4% | U251 CNS 71.5% | PC-3 prostate 67.1% | SK-MEL-5 melanoma 45.3% | UACC-62 melanoma 79% | SK-MEL-28 melanoma 34.6%

NC1[C@H]2CN(c3cnc(C(=O)Nc4cc(F)cc5cccnc45)cn3)C[C@@H]12 (stereo not given in full)
inactive: HCT-15 colon 32.2% | HT29 colon 26.9% | SNB-75 CNS 56.7% | SNB-19 CNS 75.2% | U251 CNS 60.7% | PC-3 prostate 65.7% | SK-MEL-5 melanoma 89% | UACC-62 melanoma 92.1% | LOX IMVI melanoma 71.5% | SK-MEL-28 melanoma 86.1%

COc1ccc(-c2cc(-c3ccc(N4CCOCC4)cc3)n3c(n2)nc2ccccc23)cc1OC
inactive: HCT-15 colon 83.1% | HT29 colon 105% | SNB-75 CNS 83.3% | SNB-19 CNS 85.1% | U251 CNS 86.1% | PC-3 prostate 73% | SK-MEL-5 melanoma 55.8% | UACC-62 melanoma 94.3% | LOX IMVI melanoma 78.4% | SK-MEL-28 melanoma 94.4%

C#CCOc1ccccc1/C=N/Nc1nc(-c2ccc(Cl)cc2)cs1
inactive: HCT-15 colon 104% | HT29 colon 106% | SNB-75 CNS 92.5% | SNB-19 CNS 97.9% | U251 CNS 99.2% | PC-3 prostate 86.5% | SK-MEL-5 melanoma 98.3% | UACC-62 melanoma 85.7% | LOX IMVI melanoma 95.1% | SK-MEL-28 melanoma 98.1%

CCCc1[nH]c(-c2cc(N)ccc2Cl)c2c1C(=O)CCCC2
inactive: HCT-15 colon 90.6% | HT29 colon 104% | SNB-75 CNS 89.2% | SNB-19 CNS 100% | U251 CNS 102% | PC-3 prostate 85.6% | SK-MEL-5 melanoma 98.1% | UACC-62 melanoma 82.1% | LOX IMVI melanoma 107% | SK-MEL-28 melanoma 102%

Cc1ccc(C(=O)CSc2nnc(-c3ccc(-c4ccc(Cl)cc4)nc3C)o2)cc1
inactive: HCT-15 colon 102% | HT29 colon 104% | SNB-75 CNS 90.7% | SNB-19 CNS 99.3% | U251 CNS 104% | PC-3 prostate 94.6% | SK-MEL-5 melanoma 95% | UACC-62 melanoma 84.8% | LOX IMVI melanoma 95.3% | SK-MEL-28 melanoma 99.9%
